BoNT A protease = inhibitors of Botulinum neurotoxin A light chain protease. hit rate 0.17% among 360,000. multiplex microsphere protease substrate cleavage, flow cytometry. inhibition, % at 10 µM; also: plate controls were buffer without enzyme for full effect and enzyme alone for no effect
Anthrax LF prot = blocks Bacillus anthracis lethal factor protease. AID 588501. P15917. inhibition, % at 10 µM. hit rate 0.12% among 360,000. multiplex microsphere protease cleavage assay, LF; also: plate controls were buffer without enzyme for full effect and enzyme alone for no effect
FBA Mtb inh = Mtb fructose-bisphosphate aldolase inhibition; hit rate 2.3% among 360,000; inhibition, % at 1 µM; purified M. tuberculosis FBA, fluorescence read-out; AID 588726; P9WQA3; in the data active = inhibition above about 27%;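 also: 0% = vehicle and 100% = reference inhibitor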
BoNT-F LC inh = BoNT F light chain protease inhibition; AID 588497; hit rate 0.22% among 360,000; Multiplex microsphere protease cleavage assay, flow cytometry; inhibition, % at 10 µM; in the data active = inhibition above about 35%, passing the limit was not always enough; inconclusive = no clear call, values can overlap the other calls; also: plate controls were buffer without enzyme for full effect and enzyme alone for no effect
Bead autofluor = flagged as autofluorescent in microsphere protease counterscreen | compound autofluorescence counterscreen, microsphere flow cytometry; active compounds read high | fluorescence intensity (concentration not given with the values) | hit rate 3.1% among 360,000 | AID 624483; in the data active = fluorescence intensity above about 16000; inconclusive = no clear call, values can overlap the other calls
GDH-TPI counter = inhibits GDH-TPI coupling enzymes, artifact for Mtb FBA screen; GDH-TPI coupled enzyme counterscreen, NADH absorbance; inhibition, % at 4.8 µM; hit rate 1.2% among 360,000; in the data active = inhibition above about 30%;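 also: 0% = DMSO wells and 100% = wells lacking the enzyme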
Numbers without * were called inactive; u = inconclusive; x = not tested or not shown. Hits are enriched below; roughly 6.7% of the tested compounds scored in any of these assays. Rule as the data show it, unless noted: active = inhibition above about 30%; inconclusive = no clear call, values can overlap the other calls; inactive = below that.

SMILES | BoNT A protease | Anthrax LF prot | FBA Mtb inh | BoNT-F LC inh | Bead autofluor | GDH-TPI counter
COC(=O)c1cccc(Cn2c(Cl)c(/C=N/NC(=O)c3ccccc3Cl)sc2=O)c1 | 1 | 5 | -6 | 2 | 8640 | 9
COc1ccccc1-c1cc(C(=O)NC(C)c2ccccc2)no1 (stereo not drawn) | -1 | -8 | 3 | 1 | 11537 | 6
CCc1cc(=O)oc2cc(C)cc(O)c12 | 0 | -10 | 5 | 0 | 4479 | 6
CC(=O)Nc1ccc(NC(=O)CSc2nnc(CC(C)O)n2-c2ccccc2)cc1 (stereo not drawn) | -4 | -5 | 0 | u | 3363 | 6
COc1ccc(C(=O)NCC(C)(c2ccccc2)c2ccccc2)cc1S(=O)(=O)N1CCOCC1 | 0 | -8 | 5 | -2 | 4074 | 3
CCCNC(=O)c1cc2c(c(-c3cccc(-c4ccc(F)cc4)c3)n1)[C@@H](CCO)N(S(=O)C(C)(C)C)C2 (stereo partly drawn) | -1 | 0 | -1 | -4 | 5608 | x
O=C(N/N=C/c1cc(Br)c(O)c(Br)c1)C1CC1 | 2 | 0 | 3 | 22 | 3701 | 31*
COC(=O)c1ccccc1NC(=O)CSc1nccn1C | -1 | -5 | -4 | -9 | 3295 | -3
CN(C)C(CNc1nnnn1-c1ccccc1)c1ccco1 (stereo not drawn) | -1 | -3 | 0 | -8 | 20446* | -8
COc1ccc(CNC2=CC(=O)CC(C)(C)C2)cc1 | -2 | -1 | 1 | -4 | 24712* | -6
COC(=O)C1=CN(c2cccc(C(F)(F)F)c2)C=C(C(=O)OC)C1c1ccc(O)c(OC)c1 | 2 | -4 | 1 | 6 | 3873 | 0
O=C(OCC(=O)N1CCN(c2ccccc2)CC1)c1ccncc1 | -1 | 0 | 0 | -14 | 3932 | -3
O=C(Nc1ccccc1C(=O)O)c1cc(S(=O)(=O)N2CCCCCC2)ccc1Cl | 0 | 8 | 2 | -5 | 3038 | 0
O=C(O)c1cc(-c2ccco2)nc2ccc(Br)cc12 | 0 | 0 | -4 | 4 | 2383 | 3
CCCCOCCCn1c(N)c(C(=O)OCCOC)c2nc3ccccc3nc21 | 3 | 5 | 134* | -18 | 4933 | 15
COc1ccc(-c2noc(N3CCC(C(=O)Nc4ccccc4OC)CC3)n2)cc1 | 0 | 2 | 0 | 2 | 5346 | 3
CCCS(=O)(=O)c1nnnn1-c1cccc(OC)c1 | 1 | -1 | 1 | 0 | 19154* | 1
CCC(=O)N1CCN(c2cc(N3CCCC3)c(F)cc2[N+](=O)[O-])CC1 | 0 | -2 | -15 | -1 | 3967 | -6
CCOC(=O)c1c(C)c(C(=O)NC(C)COC)c(C)n1C (stereo not drawn) | u | -3 | 3 | -5 | 17439* | 5
FC(F)(F)C(F)(F)C(F)(F)c1nc2nc(Cl)c(Cl)nc2[nH]1 | 0 | -7 | 14 | -4 | 3825 | 34*
O=C(NCC1CC1)c1cccc2c1C(=O)c1ccc(N3CCCC3)cc1S2(=O)=O | 2 | 2 | -15 | -1 | 4247 | 3
CC(=O)c1ccc(N2CCN(C(=O)C3(S(=O)(=O)c4ccc(Cl)cc4)CC3)CC2)cc1 | 0 | -1 | 3 | 0 | 19219* | 34*
CS(=O)(=O)Cc1cccc(C(=O)NN(c2ccccc2)c2ccccc2)c1 | 0 | -1 | 3 | -7 | 6074 | -6
Cc1snc(S(=O)(=O)Cc2c(Cl)cccc2Cl)c1C#N | -3 | -1 | 3 | -7 | 25224* | -6
Cc1ccc(C(=O)N/C(=C\c2ccc(-c3cc(Cl)ccc3Cl)o2)C(=O)NCc2cccnc2)cc1 | 0 | -12 | 9 | -4 | 2530 | 40*
SMILES | BoNT A protease | Anthrax LF prot | FBA Mtb inh | BoNT-F LC inh | Bead autofluor | GDH-TPI counter
Cc1ccccc1C(=O)Nc1ccc(-c2nnc(SC(C)C(=O)O)n2C)cc1 (stereo not drawn) | 0 | 0 | -3 | 0 | 4190 | 9
CC(/C=N/NC(=O)CN1CCN(Cc2ccc(Cl)cc2)CC1)=C\c1ccco1 | 2 | -2 | -1 | 9 | 2059 | 30
CCOc1ccc(C(C)(N)C(=O)O)cc1 (stereo not drawn) | u | 1 | 0 | 0 | 22131* | 13
CNc1nc(Cl)c(SC)c(NCc2cccc(OC)c2)n1 | -4 | -1 | 0 | 48* | 4483 | 3
CCOC(=O)c1ccccc1NC(=O)COC(=O)c1ccc(C)c(S(=O)(=O)N2CCOCC2)c1 | 1 | u | 8 | 10 | u | 1
O=C(NCc1ccco1)/C(=C\c1ccc(F)cc1)NC(=O)c1ccco1 | -1 | -3 | 2 | -6 | 4818 | -4
C=CCNC(=S)NNC(=O)c1ccc(Br)cc1 | -1 | 0 | -3 | -3 | 2134 | 5
COc1ccc(C2CCCCCN2C(=O)C2CCN(S(=O)(=O)c3cccc(C(C)=O)c3)CC2)cc1 (stereo not drawn) | 0 | -11 | 1 | 9 | 2944 | 7
O=C(O)c1ccc(Cl)c(S(=O)(=O)NCc2ccco2)c1 | 0 | -3 | 1 | -5 | 2771 | -2
O=C(Nc1ccc(F)cc1)NC1CCN(Cc2nnnn2Cc2ccco2)CC1 | u | -2 | 1 | 0 | 22240* | -10
CCCN(CCC)C1Sc2ccc(C(=O)OC)cc2NC1=O (stereo not drawn) | 1 | -1 | -2 | 1 | 19484* | 9
C=CCn1c(SCC(=O)Nc2cc(NC(C)=O)ccc2OC)nnc1-c1cccnc1 | 1 | 6 | -1 | -2 | 9289 | 4
Cc1[nH]c2ccccc2c1/C=N/NC(=O)c1cc(C(C)C)[nH]n1 | x | x | 2 | x | x | 47*
O=C(CSc1nn(-c2ccccc2)c(=S)s1)NC(=O)NCc1ccco1 | -2 | 0 | -3 | -1 | 23530* | 10
Cc1ccc(NC(=O)/C=C/c2ccc(Cl)cc2)nc1 | -1 | -1 | 11 | -1 | 4805 | 2
Fc1ccc(-c2nnc(-c3ccc(F)cc3)o2)cc1 | 2 | -6 | 0 | 9 | 3107 | -8
COCCn1c(=NC(=O)CCS(=O)(=O)c2ccccc2)sc2cc(C)ccc21 | 2 | -2 | 0 | -1 | 4584 | 2
Cn1c2ccc(F)cc2c2ncn(CCCN(CCO)CCO)c(=O)c21 | -2 | -4 | 24 | -1 | 21356* | 9
Cc1nn(-c2ccccc2)c(C)c1/C=N/NC(=O)c1cc(-c2ccc(Br)s2)[nH]n1 | 2 | -1 | 2 | 2 | 21752* | 13
O=C(N/N=C\c1c[nH]c2ccccc12)c1ccc(O)cc1 | -1 | -12 | 0 | -42 | 4019 | 32*
CCOC(=O)c1cnc2ccc(C)cc2c1N(C)Cc1ccccc1 | 1 | -5 | 0 | -27 | 3303 | 9
Cc1ccccc1OCCN=Cc1c(O)n(C)c(=O)n(C)c1=O | 2 | 1 | -5 | 3 | 22922* | -2
O=c1[nH]c2ccccc2nc1/C=C/c1ccc(F)cc1 | 8 | -1 | 9 | -8 | 5620 | 8
CCOc1ccc(/C=C/C(O)=C2/C(=O)N(C)C3(C)CC2c2ccccc2O3)cc1OC (stereo not drawn) | 0 | -9 | 3 | -3 | 5297 | 39*
CCOc1ccccc1NC(=O)N1CCC(n2nnc3cc(C)ccc32)CC1 | 0 | -8 | -2 | -2 | 8741 | -14
